# Assay results published in the supplement of paper PMC4371806.
# Over roughly 2,300 compounds, “plate-normalized OD600 growth (mean of duplicates)” has its median near 0.29; the lowest 2% begin near 0.22. Shown is part of a subset that was picked to be rich in the lowest values.
# Test system: Escherichia coli BW25113
# Test: plate-normalized OD600 growth (mean of duplicates) (OD600 (normalized)); higher = more growth (less inhibition)
# Settings: 10 µM
# Experimental: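 E. coli BW25113 in LB (100 µl, 96-well, no shaking) was exposed to 10 µM of each compound from a ~30,000-member library and grown at 37°C for 24 h or 15°C for 48 h, in duplicate. Growth was read as OD600 and the duplicate ODs were normalized across screening plates to correct plate-to-plate variation. Hits were >3σ below the mean OD600 at 15°C and <2σ below the mean at 37°C.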
SMILES,"plate-normalized OD600 growth (temperature: 15°C, 48 h)","plate-normalized OD600 growth (temperature: 37°C, 24 h)"
Cc1cccc(NC(=O)COc2ccccc2C(=O)NCCNc2ccc([N+](=O)[O-])cc2)c1,0.209,0.656
Cc1ccc(NC(=O)c2c3c(nc4ccccc24)CCCC3)cc1,0.239,0.614
O=C1c2cccc3c(SCCO)ccc(c23)C(=O)N1CCc1ccccn1,0.265,0.634
O=C1CC2(CCCC2)C(=O)N1CCNc1nccc(C(F)(F)F)n1,0.261,0.637
COc1cc(S(=O)(=O)N2CCN(c3c(C)cccc3C)CC2)c(OC)cc1Cl,0.253,0.617
CSc1ccc(/C=C2\N=C(c3ccccc3)N(c3ccc(C(=O)Nc4ccc(Br)cc4)cc3)C2=O)cc1,0.257,0.649
O=C(CC(=O)Nc1cccc(Cl)c1)N/N=C\c1ccccc1,0.246,0.616
Cc1cc(C)c(C(=O)CSc2nc3ccccc3[nH]2)c(C)c1,0.213,0.626
O=C(O)c1cccc(S(=O)(=O)Nc2ccc(Cl)cc2)c1,0.257,0.625
Cc1cc(NC(=NS(=O)(=O)c2ccc(Br)cc2)c2ccccc2)c(Cl)c(C)c1O,0.214,0.634
O=C(CC1(O)C(=O)C=C(c2ccccc2)N1N=C(c1ccccc1)c1ccccc1)c1ccccc1 (configuration not stated),0.242,0.588
Cc1cc(O)c(C)c(O)c1/C=N/NC(=O)CNC(=O)c1ccco1,0.245,0.61
Clc1cccc(Cl)c1/C=N/Nc1nncc(-c2ccccc2)n1,0.186,0.641
COc1ccc(/C=N/NC(=O)COc2ccc(Cl)cc2)cc1I,0.257,0.62
OCCCc1cccc(C(F)(F)F)c1,0.242,0.586
CC(C)(C)OC(=O)NC(Cc1ccc(OCc2ccccc2)cc1)C(=O)O (configuration not stated),0.26,0.615
C=CCn1c(CSc2ccccc2[N+](=O)[O-])n[nH]c1=S,0.26,0.606
COc1ccc(Nc2nc(Cl)nc(NCCC3=CCCCC3)n2)cc1,0.257,0.602
N#Cc1cc(I)c(C#N)c(I)c1,0.198,0.616
O=C(O)c1oc(C(=O)O)c(OCc2ccccc2)c1OCc1ccccc1,0.263,0.637
CCN(CC)c1ccc(C2C(C(=O)OC3CCCCC3)=C(C)NC3=C2C(=O)CC(c2ccc(Cl)cc2)C3)cc1 (configuration not stated),0.238,0.614
CCC(=O)Nc1nc2ccc(C)cc2s1,0.246,0.603
Cc1ccccc1COC(=O)c1ccc(-c2nnn(Cc3ccccc3C)n2)cc1,0.244,0.611
CC(C)Nc1nc(Cl)nc(Nc2cccc(C(F)(F)F)c2)n1,0.262,0.62

SMILES,"plate-normalized OD600 growth (temperature: 15°C, 48 h)","plate-normalized OD600 growth (temperature: 37°C, 24 h)"
C/C(=N/NC(=O)COc1cccc(Cl)c1)c1ccc(Cl)cc1,0.248,0.631
NNC(=O)c1cnn(-c2ccc(Cl)cc2)c1C(F)(F)F,0.253,0.627
O=[N+]([O-])c1ccc2c(c1)S(=O)(=O)N=C2Nc1cc(Cl)ccc1Cl,0.251,0.626
CC(C)(C)NC(=O)c1cc(NC(=O)C(F)(F)F)cc(NC(=O)C(F)(F)F)c1,0.234,0.605
CN(C)N=Nc1ccc(S(=O)(=O)NC(=O)Cc2ccccc2)cc1,0.24,0.612
COc1ccc(OC)c(NC(=O)c2ccc(N3C(=O)/C(=C/c4ccc(Cl)cc4)N=C3c3ccccc3)cc2)c1,0.216,0.634
COc1cc(NC(=O)CCN2CCC(C)CC2)cc(OC)c1,0.217,0.647
Clc1cccc(CN2CCN(Cc3ccco3)CC2)c1,0.237,0.636
Nc1ccccc1C(=O)Nc1cc(C(=O)O)cc(C(=O)O)c1,0.232,0.625
O=C(CC1CCC1)Nc1cc(Cl)ccc1Cl,0.256,0.619
c1ccc(-c2cc3c(nn2)CCc2nonc2-3)cc1,0.27,0.648
COC(=O)CN1C(=O)C2(C(C#N)=C(N)Oc3n[nH]c(C)c32)c2ccccc21 (configuration not stated),0.207,0.65
CC1=C(C#N)C(c2c(C)[nH]n(-c3ccccc3)c2=O)(C(F)(F)F)C(=O)N1 (configuration not stated),0.26,0.62
Cc1ccc2c(c1)N(CCO)C(C)(C)CC2C (configuration not stated),0.211,0.651
O=C(Oc1ccc(N(C(=O)c2ccccc2)S(=O)(=O)c2cccs2)cc1)c1ccccc1,0.225,0.622
Cc1cccc(C2(c3cccc(C)c3)CC2C(=O)Nc2ccc(C#N)cc2)c1 (configuration not stated),0.232,0.597
O=[N+]([O-])c1ccc(OCCCOc2ccc([N+](=O)[O-])cc2)cc1,0.238,0.596
O=C(c1ccco1)N1CCC(c2ccccc2)C1 (configuration not stated),0.201,0.642
COc1cc(CCNC(=O)OC(C)(C)C)c([S+]([O-])CSCc2ccccc2)cc1OC (configuration not stated),0.238,0.613
CCOc1ccc(C(C)(C)C(=O)Nc2ccc(C(=O)/C=C/c3ccco3)cc2)cc1,0.266,0.639
CCOC(=O)/C(C(C)=O)=C1/SCC(C)S1 (configuration not stated),0.235,0.609
O/N=C\c1sccc1Oc1ccccc1,0.254,0.635
COCc1cc(C)nc2sc(C(=O)OC)c(N)c12,0.243,0.626
NC(=O)C1CCN(C(=O)c2ccco2)CC1,0.25,0.628

SMILES,"plate-normalized OD600 growth (temperature: 15°C, 48 h)","plate-normalized OD600 growth (temperature: 37°C, 24 h)"
O=C1/C(=C\c2ccccc2)N=C(c2ccccc2)N1CNc1nccs1,0.254,0.585
O=C(Nc1ccc(S(=O)(=O)Nc2cccc(Cl)c2Cl)cc1)C1COc2ccccc2O1 (configuration not stated),0.262,0.62
CCOc1ccc(NC(=O)CSc2nc(C)cc(COC)c2C#N)cc1,0.21,0.638
O=C(CSc1nc2ccccc2[nH]1)Nc1nc2ccccc2s1,0.244,0.604
Cc1nc(-c2ccccn2)nc(NCCNc2cccc(C(F)(F)F)n2)c1Cl,0.257,0.626
C=CCn1c2ccccc2c2nnc(SCC(=O)Nc3ncccn3)nc21,0.245,0.599
CC1CCN(CCC(=O)Nc2ccc(Cl)cc2)CC1,0.261,0.643
CCCc1ccc(OCC(=O)NNC(=S)Nc2ccccc2)cc1,0.244,0.618
COc1ccc(C(=O)[C@@H]2[C@@H](c3cccs3)C(C#N)(C#N)[C@H]3C=Cc4ccccc4N23)cc1,0.251,0.63
Cc1oc(-c2ccccc2)cc1C(=O)N1CCN(c2ccc([N+](=O)[O-])cc2)CC1,0.265,0.667
NS(=O)(=O)c1ccc(-n2ncc3ccccc3c2=O)cc1,0.214,0.646
O=C(CNC(=O)C(c1ccccc1)c1ccccc1)N/N=C/c1ccc(-c2ccc(Cl)c(Cl)c2)o1,0.238,0.611
COc1cc(OC)c(C2C(C#N)=C(N)Oc3n[nH]c(-c4cccnc4)c32)cc1OC (configuration not stated),0.244,0.612
COc1ccc(-c2cc(C(F)(F)F)n3nc(C(=O)NC(C)(C)C)c(Cl)c3n2)cc1OC,0.245,0.619
CCOC(=O)c1c(N)oc2c(-c3ccc(C)c(Cl)c3)c3c(C(=O)OCC)c(N)oc3cc12,0.218,0.622
CCOC(=O)C(=CNNc1ccnc2cc(Cl)ccc12)C(=O)OCC,0.26,0.616
N#CC1=C(N)Oc2n[nH]c(-c3cccs3)c2C12C(=O)Nc1ccc([N+](=O)[O-])cc12 (configuration not stated),0.265,0.618
CS/C(N)=N\N=C/c1c(F)cccc1Cl,0.258,0.652
C/C(=C\C(=O)Nc1ccc(F)cc1)Nc1ccc(F)cc1,0.253,0.613
COc1cc(Cl)c(Cl)cc1Cl,0.251,0.604
C/C(=N/O)c1ccc2c(c1)C(C)(C)CCC2(C)C,0.256,0.629
O=C(/C=C/c1cccs1)C(C(=O)c1ccccc1)=C1SCCCCS1,0.244,0.615
CSc1nc2sc(C)c(C)c2c(=O)n1-c1ccccc1,0.219,0.653
